Records with an inconclusive call do not appear. Calls of active or inactive are those of the source. Unless noted, the call rests on the fitted dose curve; in most records, active means well fitted curve in the direction sought with a large enough effect in the repeat runs; inconclusive means weak or mixed curves; inactive means no such curve, though single readings can be large; an effect the other way counts as inactive or inconclusive.
Assays:
[1] = qHTS assay to identify small molecule agonists of the RXR signaling pathway - cell viability counter screen (AID 1159529); further: nearly all actives have a fitted effect of over 50% in size; further: potency means the concentration at half of the fitted maximal effect; on activity change, negative = cytotoxicity: series mostly up to about 77 µM
Summary of the method: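 CellTiter-Glo luminescence gave viability in the wells also read for beta-lactamase. Cells (RXR-alpha-UAS-bla HEK 293T, 2% charcoal-stripped FBS medium) had 5 hr plating, then 16 hr compound exposure at 37 C; tetraoctyl ammonium bromide served as positive control.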

[2] = qHTS assay to identify small molecule antagonists of the retinoid acid receptor (RAR) signaling pathway - cell viability counter screen (AID 1159551); further: nearly all actives have a fitted effect of over 35% in size
Summary of the method: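 In this counter screen, the RARE-luciferase line C3RL4 was exposed for 6 h at 37 C and 5% CO2 to compounds with retinol at 1 uM final. Cellular ATP, read by luminescence, served as the viability measure.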

[3] = qHTS assay to identify small molecule antagonists of the retinoic acid receptor (RAR) signaling pathway (AID 1159552; further: nearly all actives have a fitted effect of over 50% in size; further: potency means the concentration at half of the fitted maximal effect)
Summary of the method: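 Luminescent RARE reporter read-out in C3RL4 cells: 6 hr co-treatment at 37 C of test compounds with retinol at 1 uM final. Cells plated overnight beforehand; luciferase reagent incubated 30 min at room temperature before reading.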

[4] = qHTS assay to identify small molecule agonists of the retinoic acid receptor (RAR) signaling pathway (AID 1159553); further: potency means the concentration at half of the fitted maximal effect
Summary of the method: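 In this cell-based screen, 1,000 C3RL4 cells per well were cultured overnight, dosed with test chemicals in DMSO for 6 hr, and assessed for RARE luciferase luminescence.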

[5] = qHTS assay to identify small molecule antagonists of the estrogen related receptor (ERR) signaling pathway from Tox21 library - cell viability counter screen (AID 1224834); further: nearly all actives have a fitted effect of over 30% in size
Summary of the method: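 Counter screen run in ERR cells (2,000 cells/well): cells pre-incubated 6 h, then treated with compounds for 17.5 h at 37 C. Fluorescence was read 30 min after CellTiter-Fluor addition.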

[6] = target: Luciferin 4-monooxygenase (Photinus pyralis) (UniProt P08659); assay: qHTS assay to identify small molecule inhibitors of firefly luciferase (AID 1224835); further: nearly all actives have a fitted effect of over 25% in size; further: potency means the concentration at half of the fitted maximal effect; on activity change, negative = inhibition: series mostly up to about 120 µM
Summary of the method: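 Biochemical qHTS: compounds run as interplate titrations against purified firefly enzyme, with D-luciferin and ATP each at its KM concentration. Light output recorded by CCD imaging.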

[7] = qHTS assay to identify small molecule agonists of the constitutive androstane receptor (CAR) signaling pathway - cell viability counter screen (AID 1224836); further: series mostly up to about 92 µM; nearly all actives have a fitted effect of over 45% in size
Summary of the method: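 Cell viability multiplexed with the CAR agonist screen: CellTiter-Fluor fluorescence after 23 hr at 37 C. HepG2-CYP2B6-hCAR cells got compounds at 15 concentrations with PK11195 at 0.75 uM final.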

[8] = qHTS assay to identify small molecule antagonists of the constitutive androstane receptor (CAR) signaling pathway - cell viability counter screen (AID 1224837); further: series mostly up to about 92 µM; nearly all actives have a fitted effect of over 45% in size
Summary of the method: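 CITCO at 50 nM final was added alongside compounds (15 concentrations) to double-stable hCAR/CYP2B6-2.2kb HepG2 cells. Following 23 hr at 37 C, cell viability was quantified by CellTiter-Fluor fluorescence intensity.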

[9] = target: Nuclear receptor subfamily 1 group I member 3 (Homo sapiens) (UniProt Q14994); assay: qHTS assay to identify small molecule antagonists of the constitutive androstane receptor (CAR) signaling pathway (AID 1224838); further: nearly all actives have a fitted effect of over 40% in size; further: potency means the concentration at half of the fitted maximal effect
Summary of the method: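 Inhibition of CITCO-driven (50 nM final) CYP2B6 reporter expression is measured in HepG2 cells stably carrying hCAR. Fifteen compound concentrations are applied for 24 h at 37 C, followed by luciferase luminescence.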

[10] = target: Nuclear receptor subfamily 1 group I member 3 (Homo sapiens) (UniProt Q14994); assay: qHTS assay to identify small molecule agonists of the constitutive androstane receptor (CAR) signaling pathway (AID 1224839); further: series mostly up to about 92 µM; nearly all actives have a fitted effect of over 15% in size
Summary of the method: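 Luminescent ONE-Glo read-out after 24 hr, 37 C exposure of double-stable HepG2-CYP2B6-hCAR reporter cells to a 15-point compound series, in the presence of 0.75 uM PK11195 (final).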

[11] = qHTS assay to identify small molecule antagonists of the estrogen related receptor signaling pathway with the pleiotropic PPARgamma coactivator (PGC) from Tox21 10K library - cell viability counter screen (AID 1224840; active means well fitted cell-killing curve with a large enough effect in the repeat runs, not every such curve was filed as active; further: nearly all actives have a fitted effect of over 40% in size)
Summary of the method: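 Readout: fluorescence intensity from CellTiter-Fluor after 30 min at 37 C/5% CO2. Preceded by 17.5 h treatment of PGC/ERR cells with DMSO-dissolved compounds, added 6 h post-seeding.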

[12] = qHTS assay to identify small molecule antagonists of the estrogen related receptor signaling pathway with the pleiotropic PPARgamma coactivator (PGC) from Tox21 10K library (AID 1224841; call rule not given here; further: actives are mostly falling curves and most rising ones were filed inactive; nearly all actives have a fitted effect of over 50% in size; further: potency means the concentration at half of the fitted maximal effect; on activity, negative = inhibition: series mostly up to about 92 µM)
Summary of the method: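 One-Glo luminescence, measured after half an hour at room temperature, quantified reporter output of PGC/ERR cells. These had been plated at 2,000 per well, incubated 6 h, dosed with compounds in DMSO, then kept 18 h at 37 C.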

[13] = qHTS assay to identify small molecule agonists of the estrogen related receptor signaling pathway with the pleiotropic PPARgamma coactivator (PGC) from Tox21 10K library (AID 1224842); further: nearly all actives have a fitted effect of over 15% in size
Summary of the method: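 PGC/ERR reporter cell line, 2,000 cells per well, incubated 6 h at 37 C before 23 nL compound in DMSO was added. After 18 h at 37 C, One-Glo luminescence read following 30 min at room temperature.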

[14] = target: Retinoic acid receptor RXR-alpha (Homo sapiens) (UniProt P19793); assay: qHTS assay to identify small molecule agonists of the RXR signaling pathway (AID 1159527; calls by dose curve; further: nearly all actives have a fitted effect of over 35% in size)
Summary of the method: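 Agonist-mode beta-lactamase reporter assay: HEK 293T RXR-alpha-UAS-bla cells treated 16 hr at 37 C with compounds, 9-cis retinoic acid as positive control. LiveBLAzer FRET substrate, 405 nm excitation, 460/530 nm emission.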

[15] = qHTS assay to identify small molecule antagonists of the estrogen related receptor (ERR) signaling pathway - cell viability counter screen (AID 1224818); further: series mostly up to about 46 µM
Summary of the method: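 Viability of ERR cells, CellTiter-Fluor fluorescence; 17.5 h compound exposure at 37 C, DMSO vehicle; 30 min reagent incubation at 37 C/5% CO2.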

[16] = qHTS assay to identify small molecule antagonists of the estrogen related receptor (ERR) signaling pathway (AID 1224819;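 further: luminescence from an ERR-driven luciferase reporter measured with One-Glo reagent; series mostly up to about 46 µM; nearly all actives have a fitted effect of over 50% in size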)
Summary of the method: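 Seed ERR cells 2,000/well; rest 6 h at 37 C/5% CO2; pin compounds in DMSO; incubate 18 h at 37 C; add One-Glo; wait 30 min at room temperature; measure luminescence.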

[17] = qHTS assay to identify small molecule agonists of the estrogen related receptor (ERR) signaling pathway (AID 1224820)
Summary of the method: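 Luminescence readout (One-Glo, 30 min RT) from NTP-supplied ERR cell line exposed to compounds for 18 h at 37 C. Cells seeded 2,000 per well and pre-incubated 6 h before pin-tool compound transfer.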

[18] = tested on: estrogen-related receptor alpha (ERRalpha) with PGC-1alpha coactivator, human; assay: qHTS assay to identify small molecule antagonists of the estrogen related receptor signaling pathway with the pleiotropic PPARgamma coactivator (PGC) (AID 1224821; calls by dose curve)
Summary of the method: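 PGC/ERR reporter cells; 6 h pre-incubation 37 C/5% CO2; pin-tool compound in DMSO, 18 h 37 C; One-Glo added, 30 min RT; luminescence read. qHTS antagonist mode.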

[19] = qHTS assay to identify small molecule antagonists of the estrogen related receptor signaling pathway with the pleiotropic PPARgamma coactivator (PGC) cell viability counter screen (AID 1224822; further: series mostly up to about 46 µM)
Summary of the method: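 17.5 h compound treatment of PGC/ERR cells at 37 C; readout CellTiter-Fluor fluorescence; run alongside the PGC/ERR antagonist screen to flag cytotoxic compounds.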

[20] = qHTS assay to identify small molecule agonists of the estrogen related receptor signaling pathway with the pleiotropic PPARgamma coactivator (PGC) (AID 1224823)
Summary of the method: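 Luminescence readout (One-Glo, 30 min RT) from PGC/ERR cell line treated 18 h at 37 C with pin-tool-delivered DMSO compound solutions; cells plated 6 h before dosing. Quantitative HTS format.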
On the % scale 0 is the no-effect control and ±100 the full control effect.

Chain of Retinoic acid receptor RXR-alpha (Homo sapiens) (P19793 whole entry, looked up): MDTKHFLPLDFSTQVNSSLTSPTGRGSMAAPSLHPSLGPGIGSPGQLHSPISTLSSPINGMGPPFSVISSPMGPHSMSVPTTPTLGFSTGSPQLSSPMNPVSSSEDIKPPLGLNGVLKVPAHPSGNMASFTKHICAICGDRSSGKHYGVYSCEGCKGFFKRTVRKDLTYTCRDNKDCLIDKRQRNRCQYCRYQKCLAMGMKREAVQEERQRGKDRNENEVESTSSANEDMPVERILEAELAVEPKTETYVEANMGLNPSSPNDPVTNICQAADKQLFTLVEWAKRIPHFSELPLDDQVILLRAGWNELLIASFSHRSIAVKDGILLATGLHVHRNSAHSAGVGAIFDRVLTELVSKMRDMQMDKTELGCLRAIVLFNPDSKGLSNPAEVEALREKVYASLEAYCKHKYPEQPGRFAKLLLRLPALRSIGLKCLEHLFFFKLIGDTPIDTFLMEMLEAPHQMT
Chain of Luciferin 4-monooxygenase (Photinus pyralis) (P08659 whole entry, looked up): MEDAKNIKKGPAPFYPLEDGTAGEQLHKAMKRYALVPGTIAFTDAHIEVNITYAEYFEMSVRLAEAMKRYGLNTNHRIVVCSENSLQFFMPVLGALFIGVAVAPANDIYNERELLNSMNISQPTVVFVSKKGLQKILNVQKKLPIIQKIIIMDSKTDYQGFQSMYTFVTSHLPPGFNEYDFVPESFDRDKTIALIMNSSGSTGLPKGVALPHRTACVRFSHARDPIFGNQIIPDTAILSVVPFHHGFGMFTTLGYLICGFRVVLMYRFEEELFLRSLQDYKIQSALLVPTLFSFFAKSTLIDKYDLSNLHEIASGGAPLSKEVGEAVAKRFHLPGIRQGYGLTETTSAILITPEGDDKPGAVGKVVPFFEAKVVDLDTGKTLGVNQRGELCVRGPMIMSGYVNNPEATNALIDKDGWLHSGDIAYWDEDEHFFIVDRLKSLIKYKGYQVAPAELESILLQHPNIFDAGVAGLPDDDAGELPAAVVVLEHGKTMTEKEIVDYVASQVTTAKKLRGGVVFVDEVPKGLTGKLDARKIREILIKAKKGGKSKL
Chain of Nuclear receptor subfamily 1 group I member 3 (Homo sapiens) (Q14994 whole entry, looked up): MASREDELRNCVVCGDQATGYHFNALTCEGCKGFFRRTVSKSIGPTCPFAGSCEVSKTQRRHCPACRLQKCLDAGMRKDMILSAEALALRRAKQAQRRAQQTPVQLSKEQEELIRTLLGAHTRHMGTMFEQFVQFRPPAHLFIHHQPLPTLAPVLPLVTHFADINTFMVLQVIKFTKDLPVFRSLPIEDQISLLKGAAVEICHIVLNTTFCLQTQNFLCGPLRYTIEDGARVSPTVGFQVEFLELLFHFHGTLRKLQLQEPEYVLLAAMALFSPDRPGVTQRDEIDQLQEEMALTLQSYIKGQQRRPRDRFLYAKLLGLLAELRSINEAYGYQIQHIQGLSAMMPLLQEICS

O=C(Cl)c1cccc([N+](=O)[O-])c1
inactive: Potency [1] | outcome [2] | Potency [3] | Potency [4] | Potency [5] | Potency [6] | Potency [7] | Potency [8] | Potency [9] | Potency [10] | Potency [11] | Potency [12] | Potency [13]

CN(C)CCOc1ccccc1Cc1ccccc1
inactive: Potency [14] | outcome [2] | Potency [3] | Potency [4] | Potency [5] | Potency [6] | Potency [7] | Potency [8] | Potency [9] | Potency [11] | Potency [13]

CCCN(CCC)C(=O)C(CCC(=O)O)NC(=O)c1ccccc1 (centres undefined)
inactive: Potency [1] | outcome [2] | Potency [3] | Potency [4] | outcome [15] | outcome [16] | outcome [17] | outcome [18] | outcome [19] | outcome [20] | Potency [5] | Potency [6] | Potency [7] | Potency [8] | Potency [9] | Potency [10] | Potency [11] | Potency [12] | Potency [13]

OCc1c2ccccc2cc2ccccc12
active: Potency [12] 68.8 µM
inactive: Potency [14] | Potency [1] | Potency [3] | Potency [5] | Potency [7] | Potency [8] | Potency [9] | Potency [11]

CC/C=C\CCOC(=O)C(C)C
inactive: Potency [14] | Potency [1] | Potency [3] | Potency [4] | Potency [6] | Potency [7] | Potency [8] | Potency [11]

CCOC(=O)C1CC(=O)C(=C(O)C2CC2)C(=O)C1 (centres undefined)
inactive: Potency [1] | outcome [2] | Potency [3] | Potency [4] | Potency [5] | Potency [6] | Potency [7] | Potency [8] | Potency [9] | Potency [11] | Potency [12] | Potency [13]

Cc1onc(-c2ccccc2)c1C(=O)Cl
inactive: Potency [14] | Potency [1] | Potency [3] | Potency [4] | Potency [6] | Potency [8] | Potency [9] | Potency [11]

O=C(O)c1cccc(Cl)c1Cl
inactive: Potency [14] | Potency [1] | Potency [3] | Potency [4] | Potency [6] | Potency [7] | Potency [8] | Potency [9] | Potency [10] | Potency [11]

CCOC(=O)CS
inactive: Potency [1] | outcome [2] | Potency [4] | Potency [5] | Potency [6] | Potency [7] | Potency [8] | Potency [10] | Potency [11] | Potency [13]
active: Potency [3] 28.1 µM | Potency [9] 56 µM | Potency [12] 14.1 µM

C[C@@H]1CN(c2c(F)c(F)c3c(=O)c(C(=O)O)cn(C4CC4)c3c2F)C[C@H](C)N1
inactive: activity change, negative = cytotoxicity [1] 10.3% [at 15.8 µM] | activity change, negative = cytotoxicity [2] 3.44% [at 19 µM] | activity, negative = inhibition [3] 16.3% [at 19 µM] | Potency [4] | viability change, negative = cytotoxic [5] 2.27% [at 19 µM] | activity change, negative = inhibition [6] 4.05% [at 23.6 µM] | viability change, negative = cytotoxic [7] 4.91% [at 19 µM] | activity change, negative = cytotoxicity [8] 2.19% [at 19 µM] | activity, negative = inhibition [9] 14.9% [at 19 µM] | viability change, negative = cytotoxic [11] 2.41% [at 19 µM] | activity, negative = inhibition [12] 20.9% [at 19 µM] | activation [13] 6.21% [at 19 µM]

CCOC(=O)NCCC[Si](OCC)(OCC)OCC
inactive: Potency [14] | Potency [1] | Potency [3] | Potency [4] | Potency [6] | Potency [7] | Potency [8] | Potency [9] | Potency [11] | Potency [12] | Potency [13]

CC(=O)Nc1ccc(C)c(Cl)c1
inactive: Potency [1] | outcome [2] | Potency [3] | Potency [4] | Potency [5] | Potency [6] | Potency [7] | Potency [8] | Potency [9] | Potency [10] | Potency [11]

Cc1ccc(C)c(N)c1
inactive: Potency [1] | outcome [2] | Potency [3] | Potency [4] | Potency [5] | Potency [6] | Potency [7] | Potency [8] | Potency [9] | Potency [11] | Potency [12]

Nc1cccc(S(=O)(=O)O)c1
inactive: Potency [1] | outcome [2] | Potency [3] | Potency [4] | Potency [5] | Potency [6] | Potency [7] | Potency [8] | Potency [9] | Potency [10] | Potency [11]

CCC/C=C/CO
inactive: Potency [14] | Potency [1] | Potency [4] | Potency [5] | Potency [6] | Potency [7] | Potency [8] | Potency [9] | Potency [10] | Potency [11]

Cc1cc2nc(N)sc2cc1C
inactive: Potency [14] | outcome [2] | Potency [3] | Potency [5] | Potency [7] | Potency [8] | Potency [9] | Potency [11]
active: Potency [4] 1.38 µM | Potency [6] 5.69 µM

CC(=O)N(CC(O)CN(C(C)=O)c1c(I)c(C(=O)NCC(O)CO)c(I)c(C(=O)NCC(O)CO)c1I)c1c(I)c(C(=O)NCC(O)CO)c(I)c(C(=O)NCC(O)CO)c1I (centres undefined)
inactive: Potency [14] | Potency [1] | Potency [3] | Potency [4] | Potency [6] | Potency [7] | Potency [8] | Potency [9] | Potency [10] | Potency [11]

NC(=O)NS(=O)(=O)c1ccc(Cl)cc1
inactive: Potency [1] | outcome [2] | Potency [3] | Potency [4] | Potency [5] | Potency [6] | Potency [7] | Potency [8] | Potency [9] | Potency [10] | Potency [11]

CC(C)(C)c1ccc(OC(=O)c2ccccc2O)cc1
inactive: outcome [2] | Potency [3] | Potency [5] | Potency [7] | Potency [8] | Potency [9] | Potency [11] | Potency [12]
active: Potency [1] 49 µM | Potency [4] 1.09 µM | Potency [6] 1.78 µM

CCC1(C)NC(=O)NC1=O (centres undefined)
inactive: Potency [14] | Potency [1] | Potency [3] | Potency [4] | Potency [6] | Potency [7] | Potency [8] | Potency [11]

Reference: PubChem BioAssay (Tox21)
